# Assay outcomes from PubChem.
# NS1 function inh = qHTS Assay for Inhibitors of Influenza NS1 Protein Function | Potency, µM (series often up to 46.1 µM) | 270,000 compounds, 0.4% hits; calls by dose curve; further: actives are rising curves; nearly all actives have a fitted effect of over 50% in size
#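 In this qHTS, NS1 from influenza A is expressed in budding yeast, where it slows growth. Cells are switched from glucose to 2% galactose medium (pH 6.0, -URA), treated with compound, and growth recovery is read at OD600.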
# Pf growth 48h = Primary qHTS for delayed death inhibitors of the malarial parasite plastid, 48 hour incubation | Potency, µM (highest dose often 28.7 µM), hits mostly inhibitors | 310,000 compounds, 5.9% hits | P. falciparum luciferase growth in erythrocytes, 48 h
#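 Growth was read as firefly luciferase luminescence after a 48 h, 37 C, 5% CO2 exposure of compounds to reporter-bearing P. falciparum cultures (0.1% parasitemia, 2% hematocrit final) in Albumax-supplemented RPMI 1640.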
# Pf growth 96h = Primary qHTS for delayed death inhibitors of the malarial parasite plastid, 96 hour incubation; P. falciparum luciferase reporter growth, 96 h; Potency, µM (titrated, usually from 28.7 µM), hits mostly inhibitors; 320,000 compounds, 6.9% hits; AID 504834, 2011
#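 Infected RBCs, 2% Hct / 0.05% parasitemia final; luciferase-reporter P. falciparum; cpd 96 h, 37 C, 5% CO2; luciferase detection reagent; luminescence.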
# Vaccinia mCherry = qHTS for Stage-Specific Inhibitors of Vaccinia Orthopoxvirus: mCherry Reporter Primary qHTS; 310,000 compounds, 0.63% hits; Potency, µM (highest dose often 36.5 µM), most hits filed as inhibitors; Vaccinia virus mCherry reporter infection, fluorescence; AID 720579, 2013; calls by dose curve; tested in A549 cells; further: nearly all actives have a fitted effect of over 35% in size
# HCV inhibitor = qHTS Assay for Inhibitors of Hepatitis C Virus (HCV) | AID 651820, 2012 | 340,000 compounds, 3.4% hits | Huh7.5.1 HCVcc-Cre infection, luciferase reporter, 44 h | Potency, µM (series often up to 41.8 µM), most hits filed as inhibitors
#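 After 44 h co-culture of compound, cells and HCVcc-Cre (~0.5 moi), substrate is added for 15 min at room temperature and luciferase measured over 15 sec. Cells were seeded at 1,000/well and pre-cultured 4 h.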
# Vaccinia Venus = qHTS for Stage-Specific Inhibitors of Vaccinia Orthopoxvirus: Venus Reporter Primary qHTS; Vaccinia virus Venus reporter expression, fluorescence; Potency, µM (series often up to 36.5 µM), hits mostly inhibitors; 330,000 compounds, 0.46% hits; AID 720580, 2013; calls by dose curve; tested in A549 cells; further: nearly all actives have a fitted effect of over 30% in size
# NS1 inh valid = Assay for Inhibitors of Influenza NS1 Protein Function: Hit Validation | AID 492980, 2010 | activity change, negative = inhibition, % at 32.9 µM | influenza NS1 function cell assay, 15-point titration | 1,400 tested, under 10 active | shares compounds with NS1 function inh; calls by dose curve
# PR8 titer = Assay for Inhibitors of Influenza NS1 Protein Function: Influenza virus replication assay in MDCK cells infected with virus A/PR/8/34; shares compounds with NS1 function inh; MDCK infected influenza A/PR/8/34, virus titer TCID50; stronger effect = lower value; virus titer (log TCID50), log10 TCID50 at 5 µM; 95 compounds, 30% hits; call rule not given here
# A number is an active result; n = inactive; u = inconclusive; x = not tested or not shown; [ ] = remark or other dose. The list is not random: actives were taken first. Their share in the collection is about 11%. Unless noted, the call rests on the fitted dose curve; in most records, active means well fitted inhibition curve with a large enough effect; inconclusive means small, poorly fitted or top-dose-only effect, or another doubt; inactive means no such curve, though single readings can be large or run the other way.
SMILES,NS1 function inh,Pf growth 48h,Pf growth 96h,Vaccinia mCherry,HCV inhibitor,Vaccinia Venus,NS1 inh valid,others
O=[N+]([O-])c1ccc(CSc2ccccn2)cc1,n,x,n,n,n,n,x,
Cc1ccc(CCNC(=O)c2ccc(CNS(=O)(=O)c3ccccc3)cc2)cc1,x,x,x,n,x,n,x,
COC(=O)c1ccc(Sc2ccccc2NS(=O)(=O)c2ccc(C)cc2)nc1,u,n,n,x,n,x,u,
CC(OC(=O)CCCCCN=C1NS(=O)(=O)c2ccccc21)C(=O)Nc1cc(Cl)cc(Cl)c1 (stereo unspecified),13µM,n,n,n,u,n,n,
O=C1N=C(N2CCc3ccccc3C2)S/C1=C\c1cccc(O)c1,u,n,u,n,n,n,u,
CCC(Oc1ccccc1)C(=O)Nc1ccc(S(=O)(=O)NCC2CCCO2)cc1 (stereo unspecified),n,n,x,x,u,x,x,
O=C(Nc1ccc(-c2cc3ccccc3oc2=O)c(Cl)c1)c1cccnc1,2.2µM,n,n,n,n,n,n,
NC(=O)C1CCN(Cc2nc3ccccc3c(=O)[nH]2)CC1,n,n,x,x,n,x,x,
Cc1nnsc1C(=O)N/N=C/c1ccccc1,n,n,u,n,n,n,x,
COc1ccc(CN(C)C(=O)c2ccc(NC(=O)CC3SC(N4CCCC4)=NC3=O)cc2)c(OC)c1 (stereo unspecified),x,u,u,n,n,n,x,
CCCCn1c(C)cc2cc(O)ccc21,10µM,u,n,x,n,n,u,
CCCn1c(C)cc(C(=O)CSc2nc3ccccc3c(=O)n2Cc2ccco2)c1C,8.9µM,n,u,n,u,n,n,
COc1ccc([C@H]2CC(=O)C=C(c3ccccc3)C2)cc1OC,x,u,u,n,u,n,x,
Cc1nc2ccc(NC(=O)Cc3c(F)cccc3Cl)cc2s1,4µM,n,n,x,n,x,n,
Cc1nnc(Sc2nc3ccccc3o2)c2ccccc12,n,n,x,u,u,u,x,
COc1ccc(/C=N/NC(=O)c2cc(-c3ccc(C)cc3C)nc3ccccc23)cc1COC(C)=O,10µM,n,n,x,u,n,n,
Fc1ccc(-c2csc(N3CCC(c4ccccc4)C3)n2)cc1 (stereo unspecified),u,n,n,n[1.46 µM],n,n,n,
c1ccc2c(c1)[nH]c1c(N3CCN(C4CCCCC4)CC3)ncnc12,n,n,n,n,n,n,x,
COc1cccc(/C=C2\C(=O)N(c3cccc(C)c3)C(=O)c3ccccc32)c1,u,u,u,n,n,n,u,
CC1(C)CC(CCC(=O)Nc2ccc(S(N)(=O)=O)cc2)C(=O)O1 (stereo unspecified),n,n,n,x,n,x,x,
Clc1ccc(CNCCCSc2ncccn2)cc1,n,n,u,n,n,n,x,
COc1cc(/C=C2\SC(=S)N(Nc3ncc(C(F)(F)F)cc3Cl)C2=O)ccc1O,4µM,x,u,n,n,n,n,
CCCCn1c(COc2cccc(OC)c2)nc2ccccc21,x,x,x,n,x,n,x,
S=c1[nH]c2cc(Cl)c3cccnc3c2o1,4µM,u,n,n,n,n,n,
COc1ccc(/C=N/NS(=O)(=O)c2ccccc2)cc1OC(=O)c1ccc(C)cc1,8.9µM,n,n,n,n,n,n,
SMILES,NS1 function inh,Pf growth 48h,Pf growth 96h,Vaccinia mCherry,HCV inhibitor,Vaccinia Venus,NS1 inh valid,others
CC(=O)c1ccccc1-c1ccc2c(c1)CC(CNC(=O)c1ccnc(Cl)c1)O2 (stereo unspecified),x,x,x,n,x,u,x,
Cn1c(SCC(=O)Nc2ccc3nc(SCC(=O)NC4CC4)sc3c2)nnc1-c1ccccc1,n,u,u,n,n,n,x,
O=C(N/N=C/c1cccc(O)c1)c1ccc(COc2ccccc2Br)cc1,u,n,u,n,u,n,u,
COc1cccc(NS(=O)(=O)c2ccc3[nH]cc(C(=O)NCCC(C)C)c(=O)c3c2)c1,4.5µM,9.3µM,n,x,u,u,n,
CC(=O)Nc1ccc(NC(=O)c2cccc3c2-c2ccccc2C3=O)cc1,x,n,n,n,n,n,x,
CN(c1ccc(C(=O)N2CCCCC2)cc1)S(C)(=O)=O,14µM,n,n,n,n,n,n,
COc1ccc(Cn2c(-c3ccccc3C)nc3c(c(=O)c4ccccc4n3C)c2=O)cc1,x,x,x,x,n,x,x,
Cc1ccc(-n2cc(-c3ccc([N+](=O)[O-])cc3)[nH]c2=S)c(C)c1,6.3µM,u,n,u,u,n,n,
CCCc1ccc2oc(C(=O)N(Cc3nccn3C)C(C)C)c(C)c2c1,u,u,n,x,u,x,u,
CCCC(=O)Nc1cccc2c1CCCC2,5.6µM,n,u,n,n,n,n,
c1ccc(-c2cn(-c3ccccc3)c3ncnc(N4CCCCC4)c23)cc1,x,n,n,n,u,n,x,
CCc1nc2ccccc2c(=O)n1NC(=O)c1c(O)c2ccccc2[nH]c1=O,1.6µM,u,n,n,n,n,n,
O=C1CCC(C(=O)OCC(=O)N2N=C3/C(=C/c4ccccc4)CCCC3C2c2ccccc2)N1 (stereo unspecified),n,n,x,x,u,x,x,
N=c1c2c(ncn1CCCO)Oc1ccc3ccccc3c1C2c1ccccc1 (stereo unspecified),n,u,u,n[7.34 µM],u,n[7.34 µM],x,
CCOc1ccccc1N/C(=N/c1nc(C)cc(C)n1)NC(=O)Nc1ccc(Cl)c(Cl)c1,n,u,n,x,n,x,x,
Cc1ccc(S(=O)(=O)Nc2ccccc2-c2ccccc2NS(=O)(=O)c2ccc(C)cc2)cc1,10µM,u,n,x,n,n,n,PR8 titer=n
Cc1nn(C)cc1C(=O)Nc1cc(Oc2ccc(Cl)cc2)cc([N+](=O)[O-])c1,n,u,x,x,u,x,x,
O=C(c1ccc(S(=O)(=O)N2CCCC2)cc1)N1CCN(c2ccccc2)CC1,4.5µM,n,u,n,n,n,n,
Cc1ccc(N(C(=O)c2nsc(Cl)c2Cl)C(C(=O)NC2CCCC2)c2ccc(O)cc2)cc1C (stereo unspecified),u,u,n,n,u,u,x,
Cc1nc2ccccn2c(=O)c1NC(=O)c1ccco1,x,x,x,n,x,n,x,
NCCCC(N)CC(=O)NCC1NC(=O)C(CO)NC(=O)C(N)CNC(=O)C(C2CCN=C(N)N2)NC(=O)/C(=C/NC(N)=O)NC1=O (stereo unspecified),x,n,n,x,x,x,x,
O=C(CSc1nnc(-c2c[nH]c3ccccc23)o1)N1c2ccccc2CCc2ccccc21,4µM,u,n,u,7.9µM,u,u,
CC(C)SC1=NC(C)(C)C=C(/C=C/c2ccc(Cl)cc2Cl)N1,n,x,u,x,n,u,x,
COC(=O)c1ccccc1S(=O)(=O)N1CCC(C(=O)NC2=NCCS2)CC1,x,n,n,x,n,x,x,
